Test [1] is described as follows: ATG_TCF_b_cat_CIS: Attagene CIS-FACTORIAL HepG2 Assay for human T-Cell-Factor with beta-catenin (TCF/b-cat) (AID 2282965). The conditions noted are these: HepG2 TCF/beta-catenin cis-reporter transcription, actives raise or lower the signal. An outline of the steps:
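Measured: reporter mRNA in HepG2 transiently transfected with cis-promoter reporter units, 24 h after chemical addition. Fitting was bidirectional, DMSO as negative control.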

A short description of test [2]: ATG_TAL_CIS: Attagene CIS-FACTORIAL HepG2 Assay for human TAL Basal Promoter (AID 2282966).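 Further: background control endpoint measuring basal TAL promoter reporter mRNA not a specific factor.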 The conditions noted are these: HepG2 Attagene cis-factorial TAL promoter reporter; actives raise or lower the signal. An outline of the steps:
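Fluorescence of labelled reporter cDNA fragments, resolved by capillary electrophoresis, gave the readout. Human HepG2 liver cells carried transiently transfected cis-element reporter units and were treated for 24 hours; activity was fitted bidirectionally against DMSO.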

Test [3] in a line: ATG_TGFb_CIS: Attagene CIS-FACTORIAL HepG2 Assay for human Transforming Growth Factor (TGF) (AID 2282967). The settings on record: HepG2 Attagene CIS TGFb reporter, mRNA transcription; actives raise or lower the signal. The gist of the method:
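HepG2 cells transiently transfected with cis-promoter-driven multiple reporter units measure endogenous TF activity; reporter mRNA quantified at 24 h by RT-PCR, FAM labeling, HpaI digestion and capillary electrophoresis. Bidirectional fit vs DMSO.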

Test [4] deals with Estrogen receptor (Homo sapiens) (UniProt P03372). Briefly: ATG_ERa_TRANS: Attagene TRANS-FACTORIAL HepG2 Assay for human Estrogen Receptor alpha (ERa) (AID 2282970; active means hit-call score of the fitted dose curve at least 0.9, where 1 is the maximum). The settings on record: HepG2 Attagene TRANS ERa GAL4 reporter, mRNA. An outline of the steps:
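Human liver HepG2, transient transfection of multiple GAL4-UAS reporter units; TRANS format (exogenous NR-Gal4 chimera). 24 h dosing. Readout: reporter mRNA, RT-PCR, 6-FAM primer extension, HpaI digest, capillary electrophoresis. Positive direction vs DMSO.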

Test [5] can be described thus: ATG_M_19_TRANS: Attagene TRANS-FACTORIAL HepG2 Assay for M19 Transcription Factor (Internal Marker) (AID 2282974; active means hit-call score of the fitted dose curve at least 0.9, where 1 is the maximum). The conditions noted are these: HepG2 Attagene TRANS-FACTORIAL M19 internal marker reporter. An outline of the steps:
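HepG2 cells transiently transfected with multiple GAL4-UAS reporter transcription units were exposed to chemicals for 24 h. Reporter mRNA was read by RT-PCR, 6-FAM primer extension, HpaI digestion and capillary electrophoresis; gain of signal fitted relative to DMSO.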

A short description of test [6]: ATG_GAL4_TRANS: Attagene TRANS-FACTORIAL HepG2 Assay for GAL4 (Internal Marker) (AID 2282976; active means hit-call score of the fitted dose curve at least 0.9, where 1 is the maximum). The settings on record: HepG2 Attagene TRANS GAL4 internal marker reporter. The gist of the method: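 First, HepG2 cells were transfected with reporter units under GAL4-UAS control. Next, they were treated with chemical for 24 h. Finally, RNA was reverse-transcribed, PCR-amplified, FAM-labelled and resolved by capillary electrophoresis, with induction scored against DMSO.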

The target of test [7] is Oxysterols receptor LXR-alpha (Homo sapiens) (UniProt Q13133). Description: ATG_LXRa_TRANS: Attagene TRANS-FACTORIAL HepG2 Assay for human Liver X Receptor alpha (LXRa) (AID 2282980; active means hit-call score of the fitted dose curve at least 0.9, where 1 is the maximum). The conditions noted are these: HepG2 Attagene TRANS reporter, LXRa transactivation. The gist of the method:
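Transfect HepG2 with GAL4-UAS multiplex reporter constructs (TRANS format, chimeric receptor-GAL4); treat 24 h; extract RNA, reverse-transcribe, PCR-amplify, FAM-label, HpaI-digest; resolve fragments by capillary electrophoresis. Upward response vs DMSO.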

Test [8] concerns the target Hepatocyte nuclear factor 4-alpha (Homo sapiens) (UniProt P41235). Briefly: ATG_HNF4a_TRANS: Attagene TRANS-FACTORIAL HepG2 Assay for human Hepatocyte Nuclear Factor 4 alpha (HNF4a) (AID 2282982; active means hit-call score of the fitted dose curve at least 0.9, where 1 is the maximum). The settings on record: HepG2 HNF4a transactivation reporter, mRNA readout. The gist of the method:
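Transfected HepG2 reporter cells are dosed for 24 h; reporter RNA is reverse-transcribed, amplified, fluorescently labelled and HpaI-digested before CE sizing. Positive-direction fit against DMSO.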

The nature of test [9]: ATG_M_32_TRANS: Attagene TRANS-FACTORIAL HepG2 Assay for M32 Transcription Factor (Internal Marker) (AID 2282984; active means hit-call score of the fitted dose curve at least 0.9, where 1 is the maximum;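 further: transcript level of a background control reporter unit measured by RT-PCR and capillary electrophoresis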). The conditions noted are these: HepG2 Attagene TRANS M32 internal marker reporter. An outline of the steps:
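Using transiently transfected HepG2 cells exposed to test chemicals for 24 h, reporter transcripts are converted to labelled cDNA fragments and quantified by capillary electrophoresis. DMSO defines the activity baseline.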

In test [10] the target is Transcriptional activator Myb (Homo sapiens) (UniProt P10242). Description: ATG_Myb_CIS: Attagene CIS-FACTORIAL HepG2 Assay for human Myeloblastosis (Myb) Proto-Oncogene Transcription Factor (AID 2282986). The conditions noted are these: HepG2 Attagene CIS-FACTORIAL Myb reporter transcription; actives raise or lower the signal. An outline of the steps: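 HepG2 cells were transiently transfected with cis-regulated multiple reporter transcription units reflecting endogenous Myb activity, then exposed to compound for 24 hours. Reporter mRNA was measured by RT-PCR with capillary electrophoresis; bidirectional fitting versus DMSO baseline.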

Test [11] deals with X-box-binding protein 1 (Homo sapiens) (UniProt P17861). Briefly: ATG_Xbp1_CIS: Attagene CIS-FACTORIAL HepG2 Assay for human X-box Binding Protein 1 (XBP1) (AID 2282972). The conditions noted are these: HepG2 XBP1 cis-element reporter, Attagene multiplex; actives raise or lower the signal. The gist of the method:
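HepG2, transient MRTU transfection (cis-promoter driven), 24 h compound exposure. Total RNA → oligo(dT) RT → PCR → 6-FAM labeling → HpaI cut → CE. Bidirectional fit vs DMSO.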

Test [12] in a line: ATG_M_06_TRANS: Attagene TRANS-FACTORIAL HepG2 Assay for M06 Transcription Factor (Internal Marker) (AID 2282983; active means hit-call score of the fitted dose curve at least 0.9, where 1 is the maximum;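 further: reporter transcript level by RT-PCR then capillary electrophoresis fluorescence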). The settings on record: HepG2 Attagene TRANS M06 internal marker reporter. The gist of the method: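 Transfect HepG2 with MRTUs → dose compounds 24 h → isolate RNA, oligo(dT) RT → PCR with reporter primers → 6-FAM primer extension → HpaI digest → CE fragment analysis. Positive direction vs DMSO.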

The target of test [13] is Nuclear receptor subfamily 4 group A member 2 (Homo sapiens) (UniProt P43354). Briefly: ATG_NURR1_TRANS: Attagene TRANS-FACTORIAL HepG2 Assay for human Nuclear Receptor Related Protein 1 (NURR1) (AID 2282985; active means hit-call score of the fitted dose curve at least 0.9, where 1 is the maximum). The conditions noted are these: HepG2 Attagene TRANS reporter, mRNA readout. An outline of the steps: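 Cells: HepG2, transiently transfected. Exposure: 24 h. Detection: fluorescence of labelled RT-PCR products separated by capillary electrophoresis; upward fit versus DMSO.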

The target in test [14] is Oxysterols receptor LXR-beta (Homo sapiens) (UniProt P55055). Description: ATG_LXRb_TRANS: Attagene TRANS-FACTORIAL HepG2 Assay for human Liver X Receptor beta (LXRb) (AID 2282981; active means hit-call score of the fitted dose curve at least 0.9, where 1 is the maximum). The conditions noted are these: HepG2 Attagene TRANS GAL4-LXRb reporter, mRNA. An outline of the steps:
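Cells: HepG2, transiently transfected with GAL4-UAS reporter units plus LXRb-Gal4 fusion. Treatment: 24 h. Detection: reporter mRNA by RT-PCR, 6-FAM labelling, HpaI digestion, capillary electrophoresis.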

The target in test [15] is Glucocorticoid receptor (Homo sapiens) (UniProt P04150). Briefly: ATG_GR_TRANS: Attagene TRANS-FACTORIAL HepG2 Assay for human Glucocorticoid Receptor (GR) (AID 2282978; active means hit-call score of the fitted dose curve at least 0.9, where 1 is the maximum;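 further: activators score as hits since higher reporter transcript over DMSO is fitted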). The conditions noted are these: HepG2 Attagene TRANS GR reporter, mRNA transcription. An outline of the steps:
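HepG2 cells transiently transfected with multiplexed reporter units in which chimeric NR-GAL4 proteins drive GAL4-UAS reporters; 24 h compound exposure. Reporter mRNA measured by RT-PCR, 6-FAM labelling, HpaI digestion and capillary electrophoresis; gain-of-signal fitted versus DMSO.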

For test [16], the target named is Steroid hormone receptor ERR1 (Homo sapiens) (UniProt P11474). Description: ATG_ERRa_TRANS: Attagene TRANS-FACTORIAL HepG2 Assay for human Estrogen-Related Receptor alpha (ERRa) (AID 2282971; active means hit-call score of the fitted dose curve at least 0.9, where 1 is the maximum). The settings on record: HepG2 Attagene TRANS reporter, ERRa transactivation. An outline of the steps: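 Reporter transcript induction was quantified by RT-PCR and capillary electrophoresis of FAM-labelled, HpaI-cut products after 24 h treatment of HepG2 cells carrying transiently transfected GAL4-UAS reporter units and an exogenous ERRa-Gal4 fusion; activity scored as increase over DMSO.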

Records with an inconclusive call do not appear. Calls of active or inactive are those of the source. How the source made its calls, unless noted: active means hit-call score of the fitted dose curve at least 0.9, where 1 is the maximum; inactive means score below 0.9.

These results are taken from PubChem BioAssay (EPA / NIEHS).

Chain of Estrogen receptor (Homo sapiens) (P03372 whole entry, looked up, the tested form may be a part): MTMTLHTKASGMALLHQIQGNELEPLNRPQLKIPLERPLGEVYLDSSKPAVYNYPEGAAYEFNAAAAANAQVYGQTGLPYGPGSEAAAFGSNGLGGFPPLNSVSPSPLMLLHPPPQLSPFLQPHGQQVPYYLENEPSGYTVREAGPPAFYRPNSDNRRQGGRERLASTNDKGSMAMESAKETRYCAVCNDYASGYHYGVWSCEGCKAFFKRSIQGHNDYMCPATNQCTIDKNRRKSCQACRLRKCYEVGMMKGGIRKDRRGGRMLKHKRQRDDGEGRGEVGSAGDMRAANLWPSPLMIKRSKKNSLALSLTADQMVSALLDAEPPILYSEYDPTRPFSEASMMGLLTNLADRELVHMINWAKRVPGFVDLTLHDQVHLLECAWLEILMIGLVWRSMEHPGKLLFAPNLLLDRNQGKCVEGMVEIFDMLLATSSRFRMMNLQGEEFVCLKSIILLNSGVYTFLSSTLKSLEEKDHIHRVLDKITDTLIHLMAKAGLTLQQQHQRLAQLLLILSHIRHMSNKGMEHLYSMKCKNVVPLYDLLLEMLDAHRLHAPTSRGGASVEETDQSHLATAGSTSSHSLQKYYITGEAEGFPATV
Chain of Hepatocyte nuclear factor 4-alpha (Homo sapiens) (P41235 whole entry, looked up): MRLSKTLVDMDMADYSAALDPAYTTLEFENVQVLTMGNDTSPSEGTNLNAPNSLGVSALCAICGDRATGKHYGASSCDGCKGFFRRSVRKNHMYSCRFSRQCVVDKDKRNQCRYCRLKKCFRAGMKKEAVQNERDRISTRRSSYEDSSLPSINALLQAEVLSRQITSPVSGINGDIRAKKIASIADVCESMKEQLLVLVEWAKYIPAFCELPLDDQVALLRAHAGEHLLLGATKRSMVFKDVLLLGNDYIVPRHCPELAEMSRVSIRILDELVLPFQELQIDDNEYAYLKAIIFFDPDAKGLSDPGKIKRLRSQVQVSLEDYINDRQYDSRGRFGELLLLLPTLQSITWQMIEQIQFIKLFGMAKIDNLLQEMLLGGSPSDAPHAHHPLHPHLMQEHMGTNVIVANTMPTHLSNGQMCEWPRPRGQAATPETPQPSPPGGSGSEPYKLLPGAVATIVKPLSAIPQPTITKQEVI
Chain of X-box-binding protein 1 (Homo sapiens) (P17861 whole entry, looked up): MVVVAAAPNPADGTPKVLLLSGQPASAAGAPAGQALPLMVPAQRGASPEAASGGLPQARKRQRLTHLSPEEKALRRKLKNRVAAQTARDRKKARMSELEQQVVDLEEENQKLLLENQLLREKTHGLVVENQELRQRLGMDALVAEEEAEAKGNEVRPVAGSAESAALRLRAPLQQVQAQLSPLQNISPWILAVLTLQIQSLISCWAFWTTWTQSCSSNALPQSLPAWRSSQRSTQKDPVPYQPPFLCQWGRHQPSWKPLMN
Chain of Transcriptional activator Myb (Homo sapiens) (P10242 whole entry, looked up): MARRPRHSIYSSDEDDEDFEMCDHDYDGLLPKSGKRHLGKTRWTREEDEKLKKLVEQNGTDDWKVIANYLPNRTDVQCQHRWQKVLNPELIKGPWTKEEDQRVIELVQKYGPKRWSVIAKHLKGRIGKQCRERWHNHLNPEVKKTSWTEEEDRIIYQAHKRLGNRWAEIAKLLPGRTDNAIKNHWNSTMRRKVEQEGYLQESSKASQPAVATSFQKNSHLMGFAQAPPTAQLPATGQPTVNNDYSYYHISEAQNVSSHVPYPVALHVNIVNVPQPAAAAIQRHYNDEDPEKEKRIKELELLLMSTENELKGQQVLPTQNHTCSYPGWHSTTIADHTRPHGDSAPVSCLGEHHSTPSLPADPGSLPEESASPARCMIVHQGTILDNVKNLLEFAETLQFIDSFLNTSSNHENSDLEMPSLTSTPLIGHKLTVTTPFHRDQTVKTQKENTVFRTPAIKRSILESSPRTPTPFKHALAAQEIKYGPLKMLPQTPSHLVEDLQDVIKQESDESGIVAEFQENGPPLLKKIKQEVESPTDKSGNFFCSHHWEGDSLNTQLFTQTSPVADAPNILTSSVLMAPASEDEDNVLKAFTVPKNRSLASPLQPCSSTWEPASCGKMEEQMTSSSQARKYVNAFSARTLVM
Chain of Glucocorticoid receptor (Homo sapiens) (P04150 whole entry, looked up, the tested form may be a part): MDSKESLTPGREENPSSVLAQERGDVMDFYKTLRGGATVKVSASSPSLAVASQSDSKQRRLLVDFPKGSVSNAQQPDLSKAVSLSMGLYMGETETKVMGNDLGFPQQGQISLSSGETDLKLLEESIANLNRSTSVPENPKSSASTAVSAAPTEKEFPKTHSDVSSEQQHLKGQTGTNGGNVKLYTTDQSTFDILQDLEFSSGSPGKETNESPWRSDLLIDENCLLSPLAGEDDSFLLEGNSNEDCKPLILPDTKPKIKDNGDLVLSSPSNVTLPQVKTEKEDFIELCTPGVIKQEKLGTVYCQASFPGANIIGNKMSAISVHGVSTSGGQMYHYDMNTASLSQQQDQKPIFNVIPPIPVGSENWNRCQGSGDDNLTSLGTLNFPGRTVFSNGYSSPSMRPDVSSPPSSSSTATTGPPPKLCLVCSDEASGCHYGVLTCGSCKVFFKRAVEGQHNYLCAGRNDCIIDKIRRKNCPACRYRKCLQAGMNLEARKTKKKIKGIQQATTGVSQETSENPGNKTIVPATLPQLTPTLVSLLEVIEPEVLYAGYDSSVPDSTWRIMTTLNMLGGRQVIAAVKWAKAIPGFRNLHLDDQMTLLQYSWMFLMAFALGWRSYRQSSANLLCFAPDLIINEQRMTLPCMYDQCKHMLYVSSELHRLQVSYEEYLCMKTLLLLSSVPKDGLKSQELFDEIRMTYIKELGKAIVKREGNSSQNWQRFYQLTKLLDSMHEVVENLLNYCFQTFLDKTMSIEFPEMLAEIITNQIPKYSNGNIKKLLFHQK
Chain of Oxysterols receptor LXR-alpha (Homo sapiens) (Q13133 whole entry, looked up, the tested form may be a part): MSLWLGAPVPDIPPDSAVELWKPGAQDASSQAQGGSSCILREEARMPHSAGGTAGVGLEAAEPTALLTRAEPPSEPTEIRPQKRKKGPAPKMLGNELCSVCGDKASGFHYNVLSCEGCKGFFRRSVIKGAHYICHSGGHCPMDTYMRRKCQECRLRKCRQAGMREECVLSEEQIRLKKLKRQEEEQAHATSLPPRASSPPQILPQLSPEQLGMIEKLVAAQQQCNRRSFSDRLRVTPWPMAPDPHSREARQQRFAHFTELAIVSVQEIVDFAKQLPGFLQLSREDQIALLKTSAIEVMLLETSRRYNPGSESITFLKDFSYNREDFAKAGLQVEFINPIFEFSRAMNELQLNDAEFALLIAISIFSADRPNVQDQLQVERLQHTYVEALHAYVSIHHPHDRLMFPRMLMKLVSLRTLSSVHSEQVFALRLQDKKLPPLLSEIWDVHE
Chain of Oxysterols receptor LXR-beta (Homo sapiens) (P55055 whole entry, looked up, the tested form may be a part): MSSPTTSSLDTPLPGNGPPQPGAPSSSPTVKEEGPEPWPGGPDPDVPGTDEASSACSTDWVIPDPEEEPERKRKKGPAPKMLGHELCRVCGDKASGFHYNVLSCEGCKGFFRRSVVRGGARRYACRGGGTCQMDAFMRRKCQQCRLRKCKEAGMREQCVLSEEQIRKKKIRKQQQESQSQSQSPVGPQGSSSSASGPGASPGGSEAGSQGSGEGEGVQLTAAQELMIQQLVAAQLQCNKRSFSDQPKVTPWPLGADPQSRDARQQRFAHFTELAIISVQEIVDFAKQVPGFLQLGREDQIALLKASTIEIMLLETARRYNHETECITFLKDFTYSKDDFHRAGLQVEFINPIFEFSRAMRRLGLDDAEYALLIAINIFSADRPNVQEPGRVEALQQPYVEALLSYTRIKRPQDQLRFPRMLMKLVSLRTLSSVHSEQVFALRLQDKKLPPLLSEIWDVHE
Chain of Nuclear receptor subfamily 4 group A member 2 (Homo sapiens) (P43354 whole entry, looked up): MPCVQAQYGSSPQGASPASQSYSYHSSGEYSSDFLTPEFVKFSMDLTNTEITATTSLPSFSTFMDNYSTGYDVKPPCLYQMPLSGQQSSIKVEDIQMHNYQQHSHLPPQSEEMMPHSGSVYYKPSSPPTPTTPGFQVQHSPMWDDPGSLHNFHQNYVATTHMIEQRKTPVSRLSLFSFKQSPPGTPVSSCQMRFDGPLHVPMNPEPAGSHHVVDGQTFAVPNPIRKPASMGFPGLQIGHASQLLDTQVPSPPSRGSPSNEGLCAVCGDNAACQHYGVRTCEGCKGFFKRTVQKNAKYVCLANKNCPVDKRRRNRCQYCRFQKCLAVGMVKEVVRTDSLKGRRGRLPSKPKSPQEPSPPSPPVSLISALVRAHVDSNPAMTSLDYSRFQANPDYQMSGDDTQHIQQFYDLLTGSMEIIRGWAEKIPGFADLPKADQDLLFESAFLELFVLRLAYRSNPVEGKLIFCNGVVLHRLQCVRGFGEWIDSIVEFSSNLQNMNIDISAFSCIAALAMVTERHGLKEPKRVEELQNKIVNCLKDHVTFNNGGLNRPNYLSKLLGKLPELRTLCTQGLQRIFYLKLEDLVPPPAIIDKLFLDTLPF
Chain of Steroid hormone receptor ERR1 (Homo sapiens) (P11474 whole entry, looked up, the tested form may be a part): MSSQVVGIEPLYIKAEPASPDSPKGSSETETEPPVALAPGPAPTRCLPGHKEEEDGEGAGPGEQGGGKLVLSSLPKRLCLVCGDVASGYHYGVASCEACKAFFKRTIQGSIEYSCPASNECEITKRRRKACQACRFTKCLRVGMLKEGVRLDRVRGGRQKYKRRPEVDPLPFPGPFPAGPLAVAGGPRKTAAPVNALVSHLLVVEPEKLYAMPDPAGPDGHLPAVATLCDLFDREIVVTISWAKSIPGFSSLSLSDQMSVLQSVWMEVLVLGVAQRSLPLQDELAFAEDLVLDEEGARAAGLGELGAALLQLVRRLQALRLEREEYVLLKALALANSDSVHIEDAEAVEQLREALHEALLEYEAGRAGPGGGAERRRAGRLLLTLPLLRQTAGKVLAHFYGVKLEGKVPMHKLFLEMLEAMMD

The term AC50 denotes the concentration giving half of the maximal activity seen. For `CC(=O)OC/C=C(C)/C=C/C=C(C)/C=C/C1=C(C)CCCC1(C)C`, the AC50 in [1] was 100 µM (active); in [3] it was 1.23 µM (active). Also, the result in [2], in test [4], in test [5], in [6], in test [7] and in test [8] was inactive. Further, the molecule was classed as inactive in test [9] and in test [10].
`COc1cc(OC)c2ccc(=O)oc2c1`: the call in test [1], in test [2], in test [3], in [11], in test [6] and in [8] was inactive. Also, the result in [12], in test [9] and in [10] was inactive.
On to `CCCCN(CCO)CCO`, for which the call in [1], in test [2], in test [3], in test [4], in [11] and in test [8] was inactive. Besides, the molecule was called inactive in test [12] and in test [10].
With `COC(=O)c1ccc(C(=O)OC)cc1`, the outcome in test [1], in test [2], in test [3], in test [11], in [5] and in test [6] was inactive. For the same molecule, the call in test [7], in [8], in test [12], in [9], in test [13] and in test [10] was inactive.
`C=C(C)C(=O)OCCC[Si](OC)(OC)OC`: the result in test [1], in test [2], in test [3], in test [4], in test [11] and in test [5] was inactive. Besides, the call in test [7], in test [14], in test [8], in [9] and in [10] was inactive.
On to `CC/C(=C(\c1ccccc1)c1ccc(OCCN(C)C)cc1)c1ccccc1`, for which the molecule was classed as inactive in test [1], in test [2], in test [3], in test [11], in [5] and in [6]. For the same molecule, the result in test [15], in [7], in [8], in test [12], in [9] and in [13] was inactive. The outcome in [10] was inactive.
As to `CC1(C)CC(N)CC(C)(CN)C1` (configuration not stated), the outcome in test [1], in test [2], in test [3], in test [4], in [11] and in [14] was inactive. For the same molecule, the result in test [8], in test [12], in test [9], in test [13] and in [10] was inactive.
Regarding `C=CC(=O)OCCCCCC`, the outcome in [1], in test [2], in test [3], in test [11], in [5] and in test [6] was inactive. Also, the result in test [7], in test [9] and in test [10] was inactive.
For `CCCCCCOc1ccc(O)cc1`, the figures for the AC50 in [1] and in [4] were 20.5 µM (active) and 2.85 µM (active), respectively. Further, the result in test [2], in test [3], in [5], in [7], in [14] and in test [9] was inactive. Besides, the call in test [10] was inactive.
`CC(C)(CO)CO`: the result in test [1], in [2], in test [3], in test [16], in test [11] and in [5] was inactive. In addition, the molecule was called inactive in [15], in [7], in test [8] and in test [10].
